ELG1 DNA repair = ELG1-dependent DNA repair inhibition. HEK293T ELG1-luciferase reporter, luminescence, 16 h; DNA damage induced by 5-fluorouridine. Potency, µM (doses to about 46.1 µM), without a hit: top-dose activity change, negative = inhibition, hits mostly inhibitors. 330,000 tested, 2.3% active. AID 504467; note: % is set by controls: 0 for no effect and ±100 for the full control effect; nearly all actives have a fitted effect of over 55% in size
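Luminescence from the luciferase reporter, measured 30 min after ONE-Glo reagent at room temperature, was the read-out. Beforehand, 2,000 cells per well were exposed for 16 hr at 37 °C to 5-fluorouridine together with compound or vehicle.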
Rab9 prom act = activators of Rab9 promoter | Potency, µM (doses to about 9.22 µM), for the others: top-dose activation, negative = inhibition, usual class: activators | 320,000 tested, 2.8% active | AID 485297 | Huh7 Rab9 promoter-luciferase reporter, luminescence, 24 h; note: % of control where 0% means no effect; nearly all actives have a fitted effect of over 60% in size
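Huh7 reporter line, Rab9 promoter upstream of luciferase. Compound exposure 24 h at 37 °C in reduced-serum medium with 10% FBS. Read-out: luminescence.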
SMN2 splice enh = SMN2 splice variant enhancement; Potency, µM (highest dose often 46.1 µM), for inactives: top-dose activity change, positive = activation, usual class: activators; 210,000 tested, 2.8% active; AID 1458; HEK293 SMN2-luciferase splicing reporter, luminescence, 30-36 h; note: % of control where 0% means no effect; nearly all actives have a fitted effect of over 55% in size
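HEK293 cells carry an SMN2 […]–luciferase reporter in which exon 7 inclusion puts luciferase in frame. Cells were plated 10-12 h before compound addition, then incubated 30-36 h at 37C. ONE-Glo luminescence was read; sodium butyrate at 4.5 mM final served as control.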
FLuc counter = inhibits or activates purified firefly luciferase, miR-21 counter-screen; P08659; 360,000 tested, 6.9% active; purified FLuc, Km substrates, luminescence inhibition; Potency, µM (top dose mostly 57.5 µM), inactives show at the highest dose activity change, negative = inhibition, usual class: inhibitors;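 note: plate controls were vehicle for no effect and reference inhibitor for full effect; nearly all actives have a fitted effect of over 55% in size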
Target sequence (P08659 whole entry, looked up): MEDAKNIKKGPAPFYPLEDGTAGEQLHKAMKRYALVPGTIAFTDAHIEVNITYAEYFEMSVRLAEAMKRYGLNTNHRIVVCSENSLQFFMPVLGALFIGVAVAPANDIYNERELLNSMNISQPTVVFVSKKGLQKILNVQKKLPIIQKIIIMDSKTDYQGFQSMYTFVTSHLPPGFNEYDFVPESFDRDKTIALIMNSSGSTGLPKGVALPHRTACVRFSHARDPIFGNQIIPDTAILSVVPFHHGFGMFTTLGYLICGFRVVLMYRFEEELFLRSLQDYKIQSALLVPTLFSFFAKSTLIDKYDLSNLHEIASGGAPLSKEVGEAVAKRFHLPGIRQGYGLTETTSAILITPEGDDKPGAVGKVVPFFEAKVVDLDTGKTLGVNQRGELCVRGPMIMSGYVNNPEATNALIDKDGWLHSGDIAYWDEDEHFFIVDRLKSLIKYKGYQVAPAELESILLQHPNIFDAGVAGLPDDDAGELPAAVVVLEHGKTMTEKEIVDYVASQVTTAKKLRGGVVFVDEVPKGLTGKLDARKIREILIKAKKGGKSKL
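Purified P. pyralis luciferase, 10 nM final, with Km-level 10 uM D-luciferin and 10 uM ATP in 50 mM Tris acetate pH 7.5, 10 mM Mg acetate, 0.01% Tween-20, 0.05% BSA; 6-point qHTS titration about 60 µM downward; luminescence read.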
NPC1 promoter act = NPC1 promoter activation. Huh7 NPC1 promoter luciferase reporter, 24 h. Potency, µM (series often up to 9.22 µM), inactives show at the top dose activation, most hits filed as activators. 320,000 tested, 2.4% active; note: % of control where 0% means no effect; nearly all actives have a fitted effect of over 60% in size
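Huh7 reporter cells (NPC1 promoter driving luciferase) are dosed with compound for 24 h at 37 °C, 5% CO2; luciferase detection reagent is then added and luminescence measured after 10 min at ambient temperature.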
ELG1 genotoxic = induces genotoxicity in HEK293T cells with luciferase-tagged ELG1. Potency, µM (doses to about 46 µM), for the others: at the highest dose activity change, positive = activation, usual class: activators. HEK293T ELG1-luciferase reporter, luminescence, 16 h. 330,000 tested, 1.3% active. AID 504466; note: % of control where 0% means no effect; nearly all actives have a fitted effect of over 60% in size
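HEK293T cells expressing luciferase-tagged ELG1 were treated with compound or DMSO for 16 hr at 37°C. Luciferase activity was then read after 30 min with ONE-Glo at room temperature; rising signal flags genetic stress.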
Active calls of the source: *; ? = inconclusive; nt = no result shown; [ ] = another dose, or the depositor's remark. Shown are actives, neighbours in structure and some others; about 9.4% of the full set was active somewhere. Calls come from the whole dose curve; as a rule, active = well fitted curve in the direction sought with a large enough effect; inconclusive = small, poorly fitted or top-dose-only effect, or another doubt; inactive = no such curve, though single readings can be large; an effect the other way counts as inactive or inconclusive. Potency is the fitted concentration of half-maximal effect.

SMILES	ELG1 DNA repair	Rab9 prom act	SMN2 splice enh	FLuc counter	NPC1 promoter act	ELG1 genotoxic
COc1cc(-c2nc(Cn3nnc(C(=O)Nc4ccc(C)cc4C)c3C)c(C)o2)cc(OC)c1OC	nt	nt	-7%	-1%	nt	nt
Cc1ccc(C(=O)Nc2nc(-c3ccccn3)cs2)s1	?	-2%	nt	6.7µM*	28%	15µM*
O=C(COC(=O)c1ccco1)c1ccccc1	?	0%	nt	6µM*	-7%	?
Cc1ccccc1CSc1ccc(-c2cccs2)nn1	nt	nt	nt	7.6µM*	nt	nt
CC(C)(C)NC(=O)CSc1nnc(NC(=O)c2ccccc2Cl)s1	?	11%	15%	17µM*	10%	7%
O=C(Nc1nc2c(F)cc(F)cc2s1)c1ccccn1	?	0.1µM*	2.8µM*	0.67µM*	0.11µM*	9.2µM*
COc1ccccc1N/C(N)=N/c1nc(CSc2ccc(C)cc2)cc(=O)[nH]1	10µM*	-7%	-36%	3%	-5%	-15%
CCSc1ncc(/C=N/Nc2ccccc2)n1C	?	?	14µM*	19µM*	?	18%
Cc1ccc(/C(=N\O)c2oc3c(C)c4oc(=O)cc(C)c4cc3c2C)cc1	21µM*	10%	-41%	-1%	-4%	-10%
Cc1ccc(NC(=O)Cn2c(-c3nonc3N)nc3ccccc32)cc1C	nt	nt	10µM*	-18%	nt	nt
Cc1cc(Nc2ccc(N=Nc3ccc(O)c4ncccc34)cc2)nc(C)n1	nt	nt	17%[9.22 µM]	nt	nt	nt
CN1CCN(CCCNC(=O)c2cc3c(-c4ccc(Cl)cc4)nn(C)c3s2)CC1	?	2%	-29%	-2%	-3%	?
Cc1c(Cl)cc(C(C)(C)C)c(O)c1Cc1c(C)c(Cl)cc(C(C)(C)C)c1O	nt	nt	-48%[9.22 µM]	nt	nt	nt
NS(=O)(=O)c1ccc(N=Nc2c(-c3ccccc3)[nH]n(-c3nc(-c4ccccc4)cs3)c2=O)cc1	5.2µM*	-13%	-79%	0%	-13%	-14%
COc1cc(OC)c(NC(=O)c2ccc3c(c2)N(Cc2ccc(C)cc2)CCS3)cc1Cl	nt	nt	-5%	-2%	nt	nt
CN(C)c1ccc(-c2nc3ccccc3n2C)cc1	?	0.22µM*	0.63µM*	0.27µM*	0.32µM*	?
O=C(Nc1cccnc1)c1cc(-c2ccccc2O)on1	0%	-4%	nt	1.3µM*	0%	-2%
Cc1cc(=O)[nH]c(N/N=C/c2cc(C)n(-c3ccccc3)c2C)n1	?	?	nt	7.6µM*	3.2µM*	9.2µM*
CCC(=O)Nc1ccc2c(c1)ncn2-c1ccccc1C	-17%	0%	1%	0%	-2%	4%
COc1ccc(NC(=O)C2=Cc3cccc(OC)c3OC2)cc1	?	2.5µM*	13µM*	5.4µM*	2.8µM*	?
Cc1cc2ccccn2c1C(=O)c1ccc(S(=O)(=O)N(C)C)cc1	16µM*	1%	nt	1%	-8%	-10%
CCOc1ccccc1OCCCCn1c(-c2ccc(Cl)cc2)nc2ccccc2c1=O	nt	nt	-14%	-3%	nt	nt
O=C(/C=C/c1ccco1)Nc1ccc(C(=O)N2CCOCC2)cc1	?	3%	21%	?	10%	3%
COc1ccc(-n2c(=O)c3ccc(C(=O)NCc4ccc(C)cc4)cc3n(Cc3ccc(Cl)cc3)c2=O)cc1	nt	nt	7%	1%	nt	nt
CCC1CCCCN1CCCNC(=O)Cn1ncn2nc(-c3ccc(OC)cc3)cc2c1=O (centres undefined)	?	?	nt	24µM*	0%	?
COc1ccc(/C=C\c2onc(C)c2S(=O)(=O)N2CCC(C(=O)Nc3ccc(F)cc3F)CC2)cc1	nt	nt	-9%	4%	nt	nt
[C-]#[N+]c1cc(-c2ccncc2)c(C)[nH]c1=O	nt	nt	7%	nt	nt	nt

Screening data deposited in PubChem BioAssay by National Center for Advancing Translational Sciences (NCATS).
